Hit rate of the full screen: of about 91,000 compounds, about 290 (0.32%) were called active. Where a call stands in place of a potency, no number is given. Another 7% or so got no clear call; they are omitted. The call rests on the fitted dose curve; in most records, active means well fitted inhibition curve with a large enough effect; inconclusive means small, poorly fitted or top-dose-only effect; inactive means no such curve, though single readings can be large or run the other way. Many of the other results were omitted from the sample, so actives are more common in it than they were.
Potency means the concentration at half of the fitted maximal effect.

In this assay the target is Single-stranded DNA cytosine deaminase (Homo sapiens) (UniProt Q9GZX7). Put plainly: Primary qHTS assay for inhibitors of Activation Induced Cytidine Deaminase (AID): AID signal. Further: nearly all actives have a fitted effect of over 25% in size. The note with it: AID deamination FRET fluorescence, UDG-coupled, 4 h; series mostly up to 115 µM. The source says: Assay Provider (PI) Patricia Gearhart Ph.D.
Single-stranded DNA cytosine deaminase (Homo sapiens), sequence (Q9GZX7 whole entry, looked up): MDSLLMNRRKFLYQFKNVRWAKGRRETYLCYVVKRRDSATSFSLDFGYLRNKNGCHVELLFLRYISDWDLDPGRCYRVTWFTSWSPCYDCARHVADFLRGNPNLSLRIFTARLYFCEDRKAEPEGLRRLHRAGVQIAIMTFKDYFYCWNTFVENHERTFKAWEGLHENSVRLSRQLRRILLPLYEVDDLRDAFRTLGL
National Institute on Aging
National Institute of Health (NIH), Bethesda, MD
Assay Provider (PI) Rahul Kohli Ph.D.
Perelman School of Medicine
University of Pennsylvania, Philadelphia, PA
Activation-Induced Deaminase (AID) is a cytosine deaminase which converts cytosine into uracil within stretches of ssDNA. The presence of uracil in DNA initiates a cascade of mutagenic DNA repair to introduce point mutations and DNA double strand breaks. Specific targeting of AID to the immunoglobulin heavy chain loci (Igh) promotes mutagenesis in the antibody variable region for somatic hypermutation (SHM) or switch regions leading to class switch recombination (CSR). However, AID also plays a role in accumulating unnecessary mutations across the genome. Mis-targeting of AID results in the initiation of tumor development and leads to greater drug resistance among cancer cells when continually expressed. To identify an AID inhibitor, a small molecule library will be screened in collaboration with NCATS core facility at NIH. To confirm biological function, inhibitors will be examined in an in vitro murine B-cell activation assay and subsequent secondary validation screens. Top molecules will be further screened to identify inhibitory efficacy against a wild type primary splenocytes assay. Using these approaches, we hope to identify a small molecule with great efficacy and low toxicity for use as a molecular probe to further characterize AID's intricacies, or even as a therapeutic.
A FRET based analysis of cytosine deamination, was developed to identify potential inhibitors of AID catalytic activity. This screen has two signal output, Read 1 evaluates the AID inhibition response. The second readout (Read 2) evaluates UDG response and is uses as a counterscreen to exclude false positive inhibitors. Inhibition in AID and inactivity in the UDG signal is the desired outcome for this assay.
SEQUENCE No. (e.g., 1, 2, 3, etc.); […] (e.g., Cells, Incubation, Reagent, etc.); VALUE; DESCRIPTION
1a; Reagent; 3 uL; [4/3x] 1 uM AID/2.67 U/mL UDG
1b; Reagent; 3 uL; 2 U/mL UDG
1c; Reagent; 3 uL; 1 uM AID
2a; Compound; 46 nL; Follow-up plates (0.64 uM - 10 mM)
2b; Control; 46 nL; ATA ([…] - 10 mM)
3; Time; 10 min; incubation at room temperature
5; Time; 4 hr; incubation at room temperature
6; Reagent; 4 uL; [2x] 250 mM NaOH
7; Time; 15 sec; centrifuge at 1000 rpm
8; Time; 30 min; incubation at room temperature
9a; Detection; fluorescence (Read 1: AID); EnVision (PerkinElmer) plate reader, 540 excitation and 590 emission filters
9b; Detection; fluorescence (Read 2: UDG); EnVision (PerkinElmer) plate reader, 560 excitation and 665 emission filters
NOTES (numbers refer to sequence above)
1a; Reagents were dispensed in a medium-binding black solid-bottom Greiner plates (789176F) using a BioRptr liquid dispenser. Dispense 3 uL of [4/3x] 1 uM AID (provided by Kohli lab) and [4/3x] 2 U/mL UDG (NEB M0280L) into columns 1, 2, 5 to 48.
1b; Dispense 3 uL of [4/3x] 2 U/mL UDG into column 3.
1c; Dispense 3 uL of [4/3x] 1 uM AID into column 4.
2a; Compound (7-points [uM] (0.64; 3.2; 16; 80; 400; 2,000; 10,000; 20,000) double pin-transferred (Dip Factor = 2) using the Kalypsys (Wako USA) pintool equipped with a 1536 pinhead for a final concentration range of 7.32 nM - 114 uM.
2b; 10 mM Aurintricarboxylic Acid (Sigma A1895) (ATA, 8-point, n = 2, 1:2.5 dilution in column 2) double pin-transferred (Dip Factor = 2) using the Kalypsys (Wako USA) pintool equipped with a 1536 pinhead for a [final] range of 186 nM - 114 uM.
3; Room temperature incubation.
4; Dispense 1 uL of substrate mixture from the Kohli lab [4x] […] DJC20 and [4x] 250 nM DJC23 into columns 1 to 48 .
5; Room temperature incubation.
6; Dispense 4 uL of substrate mixture [2x] 250 mM NaOH into columns 1 to 48.
7; Centrifugation step to remove bubbles.
8; Room temperature incubation
9a; Fluorescence signal (column label AID) was read using the EnVision plate reader. […]
Consider `CC(C)c1ccc(NC(=O)CSc2nc3ncc(Cl)cc3[nH]2)cc1`, for which the Potency result was “inactive”.

Turning to `CCn1c(SC(C)c2nnc(-c3ccccc3)o2)nc2ccccc2c1=O` (centres undefined), the Potency result was “inactive”.

As for `N#C/C(=C/c1cccc([N+](=O)[O-])c1)c1ccc(C(F)(F)F)cn1`, the Potency result is “inactive”. `CCn1nc(C)cc1-c1nn2c(-c3cccc(Cl)c3Cl)nnc2s1`: the Potency result is “inactive”. Under `N#Cc1c(SCC(=O)N2CCCC2)nc(N2CCOCC2)c2c1CCCC2` stands “inactive”. Under `O=C(/C=C/c1cccs1)N1CC=C(c2ccccc2)CC1` stands “inactive”.

`Cc1ccc(OCCSc2nnc(COc3ccccc3Cl)n2C)cc1`: the Potency entry was “inactive”. As for `O=S1(=O)C=CC(N(Cc2ccccc2)Cc2ccccc2F)C1` (centres undefined), the entry is “inactive”; as for `CCOC(=O)c1ccc(NC(=O)CCn2cnnn2)cc1`, “inactive”; as for `O=C(Nc1c(N2CCCC2)c2ccccc2oc1=O)c1ccc(Br)o1`, “inactive”. Under `CCCCc1c(C)nc2c(Cl)cccc2c1Cl` stands “inactive”; under `Cc1cc(O)c2c(C)c(CC(=O)Nc3nc4ccccc4[nH]3)c(=O)oc2c1`, “inactive”; under `CN(CCOC(=O)c1cccs1)Cc1ccccc1`, “inactive”. Under `CCN(C)Cc1cccc(CNC(=O)NC2CC2)c1` stands “inactive”; under `COc1cccc(CN(C)S(=O)(=O)c2cnn(C)c2)c1OC`, “inactive”.

As to `CCn1ccc(C(=O)Nn2c(C)nc3sc4c(c3c2=O)CCC(C)C4)n1` (centres undefined), the Potency entry was “inactive”. Under `CCn1c(CNC(=O)C23CC4CC(CC(C4)C2)C3)nnc1SCC(=O)Nc1ccc(OC)cc1` stands “inactive”; under `COc1cc(C(=O)Oc2ccc(C(C)=O)cc2)ccc1C`, “inactive”; under `O=C1c2ccccc2C(=Cc2ccc(Cl)cc2)c2ccccc21`, “inactive”. Under `Cc1ccc2[nH]c(=S)nc(-c3ccccc3)c2c1` stands “inactive”; under `CC(C)CCNC(=S)Nc1cccc(C(F)(F)F)c1`, “inactive”; under `COc1ccc(CC(=O)N2CC(=O)Nc3ccc(Br)cc3C2c2ccc(F)cc2)cc1OC` (centres undefined), “inactive”.

In the case of `Cc1nn(CCC(=O)Nc2c(Cl)cccc2Cl)c(=O)c(C#N)c1C`, the Potency result is “inactive”. Take `CC(C)NS(=O)(=O)c1ccc(C(=O)NCC(=O)O)cc1`: the Potency entry was “inactive”. Under `CC(=O)N1CCC(NC(=O)c2cc(C)nc3cc(F)ccc23)CC1` stands “inactive”; under `C(=C\c1ccccc1)/CNC1CC1`, “inactive”. Under `Cc1ccc(NC(=O)CCc2nc3cc(Cl)ccc3n(CC(C)C)c2=O)cc1` stands “inactive”; under `Cc1cccc(NC(=O)CSc2nnc(CNC(=O)c3cccc(C)c3)n2-c2ccccc2)c1`, “inactive”; under `C[N+](C)(CCCCCC[N+](C)(C)CCCN1C(=O)c2cccc3cccc(c23)C1=O)CCCN1C(=O)c2cccc3cccc(c23)C1=O`, 4.47 µM (active). Under `CC(C)c1ccc2c(c1)c(SC(C)(C)C)c(CC(C)(C)C(=O)O)n2Cc1ccc(Cl)cc1` stands 79.4 µM (active).

Regarding `O=C(N/N=C/c1ccccc1OCCOc1ccc([N+](=O)[O-])cc1)Nc1ccccc1`, the Potency result is “inactive”. As for `Cc1nn(C)c2c(=O)n(CC(=O)NCc3ccccc3)ccc12`, the entry is “inactive”; as for `COc1cc(C2CC(=O)Nc3nc(-c4ccccc4)[nH]c(=O)c32)ccc1OCc1ccc(F)cc1` (centres undefined), “inactive”. As for `Cc1cccc(CC(=O)N2CC(=O)Nc3ccc(F)cc3C2c2ccccc2)c1` (centres undefined), the entry is “inactive”; as for `CCn1c(SCC(=O)N2CCc3ccccc32)nnc1C(C)NC(=O)c1ccccc1F` (centres undefined), “inactive”. In the case of `CCOc1ccc(C(=O)CCC(=O)OCC(=O)c2ccc3c(c2)OCCO3)cc1`, the Potency entry is “inactive”.

Regarding `CC(=O)Oc1c(Cl)cc(Cl)cc1Sc1cc(Cl)cc(Cl)c1OC(C)=O`, the Potency entry was “inactive”. Under `O=C(CCCCC(=O)OCC(=O)c1ccc(Br)cc1)OCC(=O)c1ccc(Br)cc1` stands “inactive”. Under `COc1cc(OC)cc(-c2nc3nc(C)c(CCC(=O)Nc4ccccc4)c(C)n3n2)c1` stands “inactive”; under `Cc1cccc2c(=O)c(-c3ccccc3)c(NC(=O)c3ccc([N+](=O)[O-])cc3)oc12`, “inactive”. As for `COc1cc(CN(C(=S)NCC(=O)NCc2ccccc2Cl)C2CCCC2)cc(OC)c1OC`, the entry is “inactive”; as for `Cc1cccc(C)c1-n1ncc(C(=O)NCCCN2CCCCC2)c1C1CCN(C(=O)OC(C)(C)C)CC1`, “inactive”; as for `Cc1ccc(CC(=O)NC2(C)CCCc3ccccc32)cc1` (centres undefined), “inactive”. As for `COc1ccccc1N1CCN(CCCNC(=O)c2cnn(-c3ccccc3Cl)c2C2CCN(C(=O)OC(C)(C)C)CC2)CC1`, the Potency result was “inactive”. Turning to `O=C(COc1ccccc1)NCc1ccc2c(c1)CCN2C(=O)c1ccc(F)cc1`, the Potency is 22.4 µM (active). As for `Cc1ccc(NC(=O)Cn2c(=O)c3c(ncn3CC(C)C)n(CC(C)C)c2=O)cc1F`, the entry is “inactive”; as for `CCC(=O)c1ccc(C2CCCCC2)cc1`, “inactive”; as for `Cc1ccc(-n2c(=O)c3sccc3n(CC(=O)N3CCCCC3C)c2=O)cc1C` (centres undefined), “inactive”. With `Cc1nc2nc(SCC(=O)N(Cc3ccccc3)C(C)C)nn2c(C)c1Cc1ccccc1Cl`, the Potency was 22.4 µM (active). As for `COc1ccc(NC(=O)Cc2ccc3c(c2)OCCO3)cn1`, the entry is “inactive”; as for `COc1ccc(S(=O)(=O)N2CCc3c(c(-c4nnc(SC)n4C)nn3C)C2)cc1`, “inactive”; as for `O=C(Nc1ccc2nc(N3CCCC3)sc2c1)c1ccc(F)cc1`, “inactive”. Under `Cc1cc(C(=O)OCc2cccc(C#N)c2)c(C)o1` stands “inactive”; under `Cc1c(Cl)cccc1NC(=O)C1CCCN(C(=O)c2cnn(-c3ccccc3)c2-n2cccc2)C1` (centres undefined), 22.4 µM (active).
